The assay has as its system A549. Briefly: relative viability (normalised to negative control = 1, bortezomib = 0) (fraction); higher = less cytotoxic. The conditions noted are these: inflammatory serum-free RHB-A with cytokines + LPS, 5 d + 24 h CellTiter-Blue. Background: Resazurin is reduced to fluorescent resorufin, in cell work by metabolically active cells.
Setting [1] is: compound 30 nM, GSK126 pretreatment: 5 uM GSK126.
[2] abbreviates: compound 30 nM, GSK126 pretreatment: none (vehicle).
[3] abbreviates: compound 300 nM, GSK126 pretreatment: 5 uM GSK126.
Where [4] appears, read: compound 300 nM, GSK126 pretreatment: none (vehicle).

Structures are written as SMILES. Counter-ions that a name gives are not always drawn. ± gives the standard deviation of the averaged measurements.

The values that follow come from the supplement of paper PMC6279402.

On to `COc1ccc(-c2ccc3c(N4CCOC[C@@H]4C)nc(N4CCOC[C@@H]4C)nc3n2)cc1CO`, for which the relative viability was determined as 0.392 ± 0.011 under setting [1], 0.396 ± 0.016 under setting [2], 0.191 ± 0.054 under setting [3] and 0.197 ± 0.015 under setting [4].
For the compound `Cc1ccc(-n2nc(C(C)(C)C)cc2NC(=O)Nc2ccc(OCCN3CCOCC3)c3ccccc23)cc1`, the relative viability turned out to be 1.13 ± 0.13 under setting [1], 0.937 ± 0.18 under setting [2], 1.32 ± 0.064 under setting [3] and 1.13 ± 0.23 under setting [4].
`Cc1cc(Nc2cc(N3CCN(C)CC3)nc(/C=C/c3ccccc3)n2)n[nH]1`: the relative viability reads like this: under setting [1], 0.897 ± 0.13; under setting [2], 0.929 ± 0.11; under setting [3], 0.827 ± 0.17; under setting [4], 0.769 ± 0.04.
The matching figures for `COc1ccc(-c2cc3c(C)nc(N)nc3n(C3CCC(OCCO)CC3)c2=O)cn1` (stereo not drawn): 0.617 ± 0.071, 0.634 ± 0.063, 0.0912 ± 0.017 and 0.087 ± 0.014.
The matching figures for `O=C(c1ccc(/C=C/c2n[nH]c3ccccc23)cc1)N1CCNCC1`: 0.843 ± 0.022, 0.862 ± 0.046, 0.957 ± 0.065 and 1.04 ± 0.091.
The corresponding values for `O=C(O)c1ccc2c(c1)nc(Nc1cccc(Cl)c1)c1ccncc12` are 0.707 ± 0.14, 0.761 ± 0.04, 0.728 ± 0.11 and 0.839 ± 0.12.
Turning to `CC(=O)Nc1nc(C)c(-c2ccc(Cl)c(S(=O)(=O)NCCO)c2)s1`, the relative viability by setting is: under setting [1], 0.61 ± 0.047; under setting [2], 0.678 ± 0.015; under setting [3], 0.487 ± 0.16; under setting [4], 0.712 ± 0.052.
Take `NC(=O)c1ccc(-c2nc(-c3ccccn3)c(-c3ccc4c(c3)OCO4)[nH]2)cc1`: the relative viability is 0.825 ± 0.08 under setting [1], 0.814 ± 0.1 under setting [2], 0.817 ± 0.073 under setting [3] and 0.882 ± 0.1 under setting [4].
On to `CC[C@H](CO)Nc1nc(NCc2ccccc2)c2ncn(C(C)C)c2n1` [ROSCOVITINE; Roscovitine(CYC202); Roscovitine], for which the relative viability by setting is: under setting [1], 0.929 ± 0.16; under setting [2], 0.873 ± 0.12; under setting [3], 0.963 ± 0.063; under setting [4], 0.902 ± 0.088.
In the case of `CCN(CC)CCNC(=O)c1c(C)[nH]c(/C=C2\C(=O)Nc3ccc(F)cc32)c1C` [Sunitinib; Sunitinib Malate; Sunitinib (free base)], the relative viability reads like this: under setting [1], 0.842 ± 0.03; under setting [2], 0.832 ± 0.046; under setting [3], 0.896 ± 0.067; under setting [4], 0.939 ± 0.097.
The corresponding values for `Cc1ccc(NC(=O)c2ccc(CN3CCN(C)CC3)cc2)cc1Nc1nc(-c2cccnc2)cs1` [Masitinib(AB1010)] are 0.802 ± 0.1, 0.761 ± 0.1, 0.841 ± 0.11 and 0.979 ± 0.091.
With `COc1nc(N)nc2c1ncn2[C@@H]1O[C@H](CO)[C@@H](O)[C@@H]1O` [Nelarabine], the relative viability worked out at 0.838 ± 0.12 under setting [1], 0.875 ± 0.13 under setting [2], 0.96 ± 0.16 under setting [3] and 0.956 ± 0.14 under setting [4].
The matching figures for `CC/C(=C(\c1ccccc1)c1ccc(OCCN(C)C)cc1)c1ccccc1` [Tamoxifen citrate]: 0.967 ± 0.075, 0.863 ± 0.019, 0.909 ± 0.13 and 0.972 ± 0.024.
`O=C(NC1CCNCC1)c1n[nH]cc1NC(=O)c1c(Cl)cccc1Cl`: the relative viability reads like this: under setting [1], 0.969 ± 0.17; under setting [2], 0.924 ± 0.074; under setting [3], 0.0464 ± 0.029; under setting [4], 0.136 ± 0.057.
`COc1cc2c(N3CCN(C(=O)Nc4ccc(OC(C)C)cc4)CC3)ncnc2cc1OCCCN1CCCCC1` [Tandutinib (MLN518)]: the relative viability is 0.74 ± 0.03 under setting [1], 0.735 ± 0.071 under setting [2], 0.829 ± 0.075 under setting [3] and 0.862 ± 0.1 under setting [4].
On to `CN(C)Cc1cccc(N=C(c2ccccc2)c2c(O)[nH]c3cc(C(=O)N(C)C)ccc23)c1`, for which the relative viability under setting [1] amounted to 0.839 ± 0.14, the relative viability under setting [2] is 0.864 ± 0.16, the relative viability under setting [3] amounted to 0.954 ± 0.16 and the relative viability under setting [4] was 1.04 ± 0.16.
Take `O=C(c1ccc(OCCN2CCCCC2)cc1)c1c(-c2ccc(O)cc2)sc2cc(O)ccc12` [Raloxifene HCl; Raloxifene hydrochloride]: the relative viability reads like this: under setting [1], 0.955 ± 0.064; under setting [2], 0.897 ± 0.094; under setting [3], 0.961 ± 0.043; under setting [4], 0.987 ± 0.058.
`CC1=C(/C=C/C(C)=C/C=C/C(C)=C/C(=O)O)C(C)(C)CCC1` [Retinoic acid; Tretinoin; 13-cis-retinoic acid]: the relative viability runs as follows: under setting [1], 1.04 ± 0.088; under setting [2], 0.922 ± 0.043; under setting [3], 1.34 ± 0.05; under setting [4], 1.14 ± 0.064.
In the case of `Cc1ccc(S(=O)(=O)Nc2nc3ccccc3nc2Nc2ccc3nsnc3c2)cc1`, the relative viability came to 0.8 ± 0.092 under setting [1], 0.774 ± 0.06 under setting [2], 0.748 ± 0.14 under setting [3] and 0.842 ± 0.06 under setting [4].
On to `CNC(=O)c1ccccc1Sc1ccc2c(/C=C/c3ccccn3)n[nH]c2c1`, for which the relative viability was determined as 0.898 ± 0.013 under setting [1], 0.875 ± 0.039 under setting [2], 0.835 ± 0.13 under setting [3] and 0.891 ± 0.063 under setting [4].
The corresponding values for `N#CC1(c2ccc(NC(=O)c3cccnc3NCc3ccncc3)cc2)CCCC1` [Apatinib (YN968D1)] are 0.83 ± 0.072, 0.853 ± 0.054, 0.936 ± 0.085 and 0.9943 ± 0.005.
The corresponding values for `Cc1c(CN2CCN(C(=O)[C@H](C)O)CC2)sc2c(N3CCOCC3)nc(-c3cnc(N)nc3)nc12` are 0.678 ± 0.048, 0.754 ± 0.063, 0.15 ± 0.033 and 0.172 ± 0.013.
`CN(C)c1ccc(-c2nc3ncc(Cl)c(N4CCN(CC(=O)Nc5nccs5)CC4)c3[nH]2)cc1`: the relative viability came to 0.997 ± 0.11 under setting [1], 0.983 ± 0.091 under setting [2], 1.1 ± 0.097 under setting [3] and 1.07 ± 0.066 under setting [4].
As for `Nc1ccn([C@@H]2O[C@H](CO)[C@@H](O)[C@@H]2O)c(=O)n1`, the relative viability is 0.833 ± 0.016 under setting [1], 0.79 ± 0.088 under setting [2], 0.668 ± 0.094 under setting [3] and 0.475 ± 0.1 under setting [4].
On to `Cc1ccc(Nc2nccc(N(C)c3ccc4c(C)n(C)nc4c3)n2)cc1S(N)(=O)=O` [Pazopanib Hydrochloride], for which the relative viability under setting [1] is 0.972 ± 0.12, the relative viability under setting [2] came to 0.935 ± 0.081, the relative viability under setting [3] is 1.11 ± 0.096 and the relative viability under setting [4] is 1.09 ± 0.12.
As for `COc1cc(OC)c(/C=C/S(=O)(=O)Cc2ccc(OC)c(NCC(=O)O)c2)c(OC)c1`, the relative viability by setting is: under setting [1], 0.4 ± 0.058; under setting [2], 0.303 ± 0.018; under setting [3], 0.352 ± 0.015; under setting [4], 0.245 ± 0.035.
For `O=C1c2ccccc2-c2n[nH]c3cccc1c23`, the relative viability is, setting by setting: under setting [1], 0.785 ± 0.1; under setting [2], 0.796 ± 0.078; under setting [3], 0.801 ± 0.075; under setting [4], 0.894 ± 0.15.
